Bioassay records (PubChem)
MRP1 act: H69AR viability gain despite doxorubicin, primary screen, MRP-1 activator project, H69AR cells, CellTiter-Glo; viability rescue; viability increase, % at 10 µM; 140,000 compounds, 0.61% hits; AID 799, 2007;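 active = viability gain under doxorubicin at or above a set limit, the compound median plus 3 SD, cut at about 4.7% in these data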;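 note: MRP-1 overexpressing cells given doxorubicin 25 µM after compound pretreatment; 18-22 h compound pretreatment then 72 h with doxorubicin before readout; 0% = doxorubicin-only wells and 100% = vehicle-treated cells without doxorubicin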
MRP reversal: reversal of MRP1-mediated doxorubicin resistance, primary screen, H69AR cells, doxorubicin co-treatment | H69AR cells + 2 uM doxorubicin, CellTiter-Glo, 72 h | differential viability (reversal), % at 10 µM | 85,000 compounds, 0.04% hits | AID 602, 2007;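 active = viability drop by adding the cancer drug above about 55%, with treated viability meeting a 40% cutoff, limit read from the data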;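 note: viability without doxorubicin minus viability with 2 µM doxorubicin for each compound; larger differential means the compound sensitizes cells more to doxorubicin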
DAT uptake mod: changed hDAT dopamine uptake under cocaine IC80, either direction, primary screen, cocaine antagonist project, cell-based, LLC-PK1 hDAT, [14C]-dopamine uptake, MLSMR; AID 449768, 2010; B-score at 10 µM; Sodium-dependent dopamine transporter (Homo sapiens), Q01959; LLC-PK1 hDAT cells, [14C]-dopamine uptake with cocaine IC80; actives deviate in either direction; 110,000 compounds, 1.3% hits;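 active = Z score or B-score, a plate-position-corrected score, falls beyond the plate's 99.7% confidence bounds, in either direction; inactive = both scores lie inside the 99.7% bounds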;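 note: scored against the spread of the other compound wells on the same plate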
Target sequence (Q01959 whole entry, looked up): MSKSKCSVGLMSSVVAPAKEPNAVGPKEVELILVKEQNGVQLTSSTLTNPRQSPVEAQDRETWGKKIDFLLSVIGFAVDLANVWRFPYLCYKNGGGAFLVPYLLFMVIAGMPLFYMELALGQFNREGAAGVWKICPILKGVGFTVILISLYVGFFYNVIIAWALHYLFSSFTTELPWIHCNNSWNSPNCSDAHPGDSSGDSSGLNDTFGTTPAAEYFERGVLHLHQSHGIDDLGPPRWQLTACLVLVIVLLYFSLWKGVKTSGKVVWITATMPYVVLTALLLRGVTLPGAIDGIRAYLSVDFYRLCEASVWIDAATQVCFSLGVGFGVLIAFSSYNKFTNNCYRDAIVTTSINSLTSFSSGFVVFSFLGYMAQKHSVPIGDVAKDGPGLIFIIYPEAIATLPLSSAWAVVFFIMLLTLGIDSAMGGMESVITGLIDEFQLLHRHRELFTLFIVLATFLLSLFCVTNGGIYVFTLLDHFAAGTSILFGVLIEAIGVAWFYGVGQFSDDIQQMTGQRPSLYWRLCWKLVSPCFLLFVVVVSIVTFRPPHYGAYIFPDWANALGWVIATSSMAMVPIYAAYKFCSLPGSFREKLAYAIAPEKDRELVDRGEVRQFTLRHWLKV
The depositor's hits bear a star; . = no result given. The list is not random: actives were taken first. Their share in the collection is about 1.5%.

SMILES	MRP1 act	MRP reversal	DAT uptake mod
Cc1cccc(C(=O)N/N=C/c2ccc(OCC(=O)N3CCCCC3)cc2)c1	-3.8	.	2.19*
CCOC(=O)c1c(CN(CC)CC)oc2cc(Br)c(O)cc12	-1.5	3.3	4.06*
CCOCCCNS(=O)(=O)c1ccc(-n2cnnn2)c(OC)c1	0.9	16.4	-1.2
COc1ccc(OC)c(-n2c(SCC(=O)N3CCc4ccccc43)nc3c(c2=O)SCC3)c1	-1.8	5.2	3.16*
COc1ccc(C2C(C(=O)Nc3cccc(C)n3)CCC(=O)N2c2ccc(OC)cc2)cc1 (centres undefined)	12.6*	13.1	-0.709
Cn1nc(C(=O)N2CCc3ccccc3C2)c2ccccc2c1=O	-0.6	13.7	0.781*
COc1ccc(NC(=O)CSc2nnc(C)n2Cc2ccccc2)cc1	-4.1	2.2	0.0128
O=C(NC(=S)Nc1nc(-c2ccccc2)cs1)c1cncc(Br)c1	6.8*	.	-0.406
Cc1noc(C)c1CSc1nnc(-c2ccccc2)n1N	-2.3	12.8	-8.61*
OCC[C@@H]1C[C@H](O)[C@@H](O)[C@]2(CCCCO2)O1	.	.	-0.08
Cc1ccc(C(=O)Nc2nc(-c3cccnc3)cs2)o1	-4.1	9.9	0.797
Cc1ccccc1-n1cnc2cc(NCc3cccs3)ccc21	-5.2	-29.5	-1.17
C/C(=N/NC(=O)c1cnccn1)c1cccs1	0.4	.	.
O=C1NC(=Nc2ccc(Cl)cc2)SC1Cc1cc(Cl)ccc1Cl (centres undefined)	6.9*	.	.
Cn1c(C(=O)NCCN2CCCCCC2)cc2c(=O)n(C)c3ccccc3c21	-3.9	3.2	-0.0686
O=C(CSc1nnc2c3ccccc3c3ccccc3c2n1)Nc1ccccc1F	-2.6	.	.
COC(=O)c1ccc(N(C(=O)CNC(=O)c2ccco2)C(C(=O)NC2CCCC2)c2ccco2)cc1 (centres undefined)	0.5	1.9	0.00352
CCOC(=O)N1CCN(C(=O)Cn2cc3c(n2)CCCC3)CC1	-4.7	11.2	-7.86*
COC(=O)c1cccc(NC(=O)CN2CCN(c3ccc(OC)cc3)CC2)c1	-0.3	5.2	-0.271
Oc1ccccc1-c1nc2cnccn2c1Nc1ccc2c(c1)OCCO2	-1.0	-0.5	0.891
Cn1c(C(=O)NCc2cccs2)cc2oc3ccccc3c21	3.6	.	.
O=C(c1ccc(COc2ccc(Cl)cc2)o1)N1N=C(C(F)F)CC1(O)C(F)F (centres undefined)	5.6*	.	.
COc1ccc(S(=O)(=O)Cc2ccc(C(=O)N3CCN(C4CCCCC4)CC3)o2)cc1	-2.9	3.8	0.261
Cc1cccc(NC(=S)NC(NC(=O)OCc2ccccc2)C(Cl)(Cl)Cl)c1 (centres undefined)	-1.8	.	-0.455
Cc1cn(-c2cc(C(=O)Nc3ccc(C)c(NC(=O)C(=O)c4c[nH]c5ccccc45)c3)cc(C(F)(F)F)c2)cn1	.	.	-0.287
SMILES	MRP1 act	MRP reversal	DAT uptake mod
CCOc1ccc(NC(=O)NC2CCOC(C)(C)C2)cc1 (centres undefined)	-0.5	-9.7	-1.23
O=C(c1ccccn1)N1N=C2/C(=C/c3ccccc3)CCCC2C1c1ccccc1 (centres undefined)	-2.1	.	.
Cc1cccc(C2NC(c3cccc(C)c3)C([N+](=O)[O-])C(C)(C)C2[N+](=O)[O-])c1 (centres undefined)	-1.7	.	.
CCn1c2c(c(=N)c3c1CCC3)CCC2	-0.7	.	.
COc1ccc(SC[C@H](Cc2ccccc2)N2CCN(C)CCC2=O)cc1	.	.	1.27
CC(C)C(=O)Nc1cccc(C(=O)Nc2nnc(C(C)C)s2)c1	0.7	-4.4	1.05
CN(C)c1ccc(/C=C/c2cc[n+](C)cc2)cc1	-0.2	-17.2	-3.71*
O=S(=O)(Nc1cc(Sc2cccc3cccnc23)c(O)c2ccccc12)c1ccccc1	-5.1	.	.
Cc1ccnc(NS(=O)(=O)c2ccc(NC(=O)C34CC5CC(C)(CC(C)(C5)C3)C4)cc2)n1	1.5	18.6	2.77*
CCC(CC)c1nnc(NC(=O)c2cc(C(=O)OC)cc([N+](=O)[O-])c2)s1	1.0	.	.
CC(C)C[C@H](NC(=O)c1nc[nH]c1C(=O)N(C)Cc1ccccc1)C(=O)OCc1ccccc1	.	.	-0.0249
O=C(Nc1ccccc1F)c1ccc(CSc2ccccc2)o1	-1.0	.	.
COc1cc(OC)c2ccc(=O)oc2c1C(CCN1CCCC1)c1ccc2c(c1)OCO2 (centres undefined)	.	.	1.06*
